Many of the other results were omitted from the sample, so hits are more common in it than they were.
PI5P4K alpha inh – blocks human PI5P4K alpha kinase activity; P48426; max response, %; 330,000 tested, 1.2% active; PI5P4Kalpha enzyme, ADP-Glo luminescence, 60 min; stronger effect = lower value; active means max response of -50% or lower; inconclusive means between -30% and -50%; inactive means -30% or higher; further: value at the top dose of about 77 µM
Target sequence (P48426 whole entry, looked up): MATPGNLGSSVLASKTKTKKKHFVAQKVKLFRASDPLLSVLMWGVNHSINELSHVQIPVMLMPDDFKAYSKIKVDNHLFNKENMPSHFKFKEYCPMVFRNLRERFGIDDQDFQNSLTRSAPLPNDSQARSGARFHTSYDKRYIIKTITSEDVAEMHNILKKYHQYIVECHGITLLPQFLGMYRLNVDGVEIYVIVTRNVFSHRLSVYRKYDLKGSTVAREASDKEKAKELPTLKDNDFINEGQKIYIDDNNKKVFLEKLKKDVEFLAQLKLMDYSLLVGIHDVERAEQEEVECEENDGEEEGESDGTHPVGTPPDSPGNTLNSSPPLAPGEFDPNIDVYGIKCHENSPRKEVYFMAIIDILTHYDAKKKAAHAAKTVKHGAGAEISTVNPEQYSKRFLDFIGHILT
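qHTS, 1536-well: enzyme/substrate mix, compound by pin tool, 5 microM ATP final; RT 60 min; ADP-Glo reagents 1 (45 min) then 2 (30 min); luminescence.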
Pin1 inh – human Pin1 inhibition; Q13526; Pin1 FP peptide displacement, HiFluor488, 10 min; Potency, µM (top dose mostly 115 µM), usual class: inhibitors; 390,000 tested, 0.009% active; AID 504891; active means well fitted inhibition curve with a large enough effect in the polarisation, with a control signal flat, not every such curve was filed as active; inconclusive means small, poorly fitted or top-dose-only effect, or effect the other way, or a change in a side signal; inactive means no such curve, though single readings can be large or run the other way; the % refers to the polarisation
Target sequence (Q13526 whole entry, looked up): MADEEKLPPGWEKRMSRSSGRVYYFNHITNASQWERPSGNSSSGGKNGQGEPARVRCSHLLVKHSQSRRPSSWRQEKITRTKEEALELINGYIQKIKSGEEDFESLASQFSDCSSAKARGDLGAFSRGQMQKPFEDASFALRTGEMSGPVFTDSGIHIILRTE
PGK inhibitor – T. brucei PGK inhibition; PGK/GAPDH coupled, Kinase-Glo luminescence, 60 min; Potency, µM (titrated, usually from 57.5 µM), actives largely listed as inhibitors; 380,000 tested, 0.043% active; further: nearly all actives have a fitted effect of over 60% in size
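Recombinant glycosomal PGK reaction used 1,3-bisphosphoglycerate generated in-well by GAPDH (100nM final) in 100mM TEA pH 7.6, 5mM MgCl2, 0.01% Tween-20. After 60 minutes at room temperature, ATP was read by Kinase-Glo Plus luminescence end-point.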
PI4K2A inh – blocks human PI4K2A kinase activity | activity change, negative = inhibition, % at 76.9 µM | purified PI4K2A, ADP-Glo luminescence, 1 h; stronger effect = lower value | 420,000 tested, 0.13% active | Q9BTU6 | AID 1346378; in the data active means activity change below about -50%; inconclusive means mostly about -30% to -49%
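PI4K2A activity was measured by ADP-Glo luminescence: enzyme (4 ug/mL stock) and phosphatidylinositol (1.2 mM stock) in Tris pH 7.5/MgCl2/EGTA/Triton X-100 buffer were reacted with ATP (300 microM stock) for one hour at ambient temperature.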
Tb PFK inh – blocks T. brucei phosphofructokinase. 330,000 tested, 0.17% active. T. brucei PFK, ADP-Glo luminescence. O15648. Potency, µM (titrated, usually from 57.5 µM), hits mostly inhibitors; further: nearly all actives have a fitted effect of over 60% in size
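PFK 1.25 nM, F6P 0.5 mM, ATP 0.1 mM, 0.1 M TEA pH 8.0, 5 mM MgCl2, 0.01% Tween20, 0.1% BSA; 45 min RT. ADP-Glo readout. qHTS titration up to 57 uM; curves fitted, compounds curve-classed.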
A number is an active result; . = inactive; ? = inconclusive; / = no result given. Unless noted, the call rests on the fitted dose curve; in most records, active means well fitted curve in the direction sought with a large enough effect; inconclusive means small, poorly fitted or top-dose-only effect, or another doubt; inactive means no such curve, though single readings can be large; an effect the other way counts as inactive or inconclusive.

SMILES	PI5P4K alpha inh	Pin1 inh	PGK inhibitor	PI4K2A inh	Tb PFK inh
C#CCOCCOCCOCCNc1nc(N2CCN(C(=O)[C@H]([C@@H](C)CC)n3cc(CCC(=O)O)nn3)CC2)nc(N2CCN(C(=O)[C@H](CCCCN)n3cc(CC(C)O)nn3)CC2)n1 (stereo not given in full)	-70	.	.	.	/
O=C1C(=Cc2cn(-c3ccccc3)nc2-c2ccc(OCc3ccccc3F)cc2)SC(=S)N1CCS(=O)(=O)O	-79	/	/	.	/
Oc1cccc(C=Nc2cccc3ccccc23)c1O	-90	/	.	.	.
N#Cc1sc2nc(-c3ccccc3)cc(-c3ccco3)c2c1N	-100	?	.	?	.
O=C(OCC(COC(=O)c1cccnc1)(COC(=O)c1cccnc1)COC(=O)c1cccnc1)c1cccnc1	/	/	/	.	/
Cc1c(Cl)cnc(NC(=O)COC(=O)C2CC2)c1Cl	.	.	.	.	.
Cc1cccc(C)c1NC(=O)C(c1ccnc2ccccc12)n1c(=O)c(-c2ccco2)nc2ccccc21 (stereo not given)	-72	/	/	.	/
O=C(Nc1ccccc1[N+](=O)[O-])NC1CCCCN(Cc2cccc(Cl)c2)C1=O (stereo not given)	/	/	/	.	/
CC/C=C(\C(=O)N[C@@H]1C(=O)N2C(C(=O)OCOC(=O)C(C)(C)C)=C(COC(N)=O)CS[C@H]12)c1csc(N)n1	/	/	/	.	/
C=CCc1cc(F)c(S(=O)(=O)N2CCN(S(=O)(=O)c3ccc4c(c3)OCCO4)CC2)cc1F	/	.	/	/	/
O=C(O/N=C1/CCSc2ccccc21)c1ccc(F)cc1	/	.	.	.	.
COc1ccc(NC(=O)C(c2ccccc2F)n2c(=O)c(-c3ccco3)nc3ccccc32)cc1 (stereo not given)	.	/	/	.	/
N#Cc1nc(Nc2cccc(C(F)(F)F)c2)nc(NC2CCCC2)n1	/	.	/	/	/
Oc1c(Br)cc(Br)cc1/C=N/n1c(-c2ccccc2)n[nH]c1=S	-54.1	?	.	.	.
O=C(CCCOc1ccc(Cl)cc1Cl)Nc1ccccc1C(=O)O	.	.	.	.	.
C#CCOCCOCCOCCNc1nc(N2CCN(C(=O)[C@H](CCCCN)n3cc([C@@H](N)C(C)CC)nn3)CC2)nc(N2CCN(C(=O)[C@H](Cc3cc4ccccc4[nH]3)n3cc([C@@H](N)CC(C)C)nn3)CC2)n1 (stereo not given in full)	-57	.	.	.	.
O=C(N/N=C/C=C/c1ccco1)c1cnccn1	.	.	.	.	.
Cc1ccc2nc(N3C(=O)C(O)=C(C(=O)c4ccc(C)o4)C3c3ccc(O)cc3)sc2c1 (stereo not given)	-57.8	.	.	.	.
COc1ccc(-c2nn(-c3ccccc3)cc2/C=C2/SC(=S)N(CCC(=O)O)C2=O)cc1	.	?	20µM	.	.
CCOc1ccc(NC(=O)c2ccc3c(c2)N(Cc2ccc(F)cc2)C(=O)CS3=O)cc1 (stereo not given)	.	.	.	.	.
COC(=O)C1=C(C)N(C)C(=O)NC1c1cc2c(cc1[N+](=O)[O-])OCO2 (stereo not given)	.	?	.	.	.
CS(=O)(=O)Nc1ccc(-c2ccc(/C=C3\SC(N)=NC3=O)o2)cc1	-65	?	.	.	?
Cc1cccc2sc(N(Cc3cccnc3)C(=O)CCOc3ccccc3)nc12	/	.	.	-59	/
Nc1ccc(S(=O)(=O)N2CCN(S(=O)(=O)c3c(F)cccc3F)CC2)cc1	/	.	/	/	/
Cc1snc(SCC(=O)c2ccc([N+](=O)[O-])cc2)c1C#N	-57	.	.	.	?
SMILES	PI5P4K alpha inh	Pin1 inh	PGK inhibitor	PI4K2A inh	Tb PFK inh
Cc1ccc(/C=C2/SC(=O)NC2=S)o1	-93.0	?	.	.	.
CCN(CC)c1ccc(C=Nn2c(-c3ccc(F)cc3)n[nH]c2=S)c(O)c1	/	/	/	.	/
Cc1cccc(-c2nnn3c2nc(NCc2ccc4c(c2)OCO4)c2ccccc23)c1	/	.	.	-52.9	/
O=C(COc1ccc(Cl)cc1Cl)Nc1ccccn1	/	.	?	-75	17µM
Cc1nn(-c2ccccc2)c2sc(C(=O)N3CCN(S(=O)(=O)c4ccc(Br)s4)CC3)cc12	/	/	/	.	/
COc1cccc(-c2cnc3c(NC=O)cc(-c4cccc(NC(C)=O)c4)cn23)c1	-77	/	/	.	/
CC(=O)Nc1cccc(-c2cc(NC=O)c3ncc(-c4cccc(C(C)=O)c4)n3c2)c1	-55	/	/	.	/
COc1ccc(-n2c(SCC(=O)Nc3ccc(S(=O)(=O)Nc4cc(C)nc(C)n4)cc3)nnc2-c2ccco2)cc1	/	/	/	.	/
Cc1cccc(S(=O)(=O)NC2CCN(C#N)C2)c1 (stereo not given)	/	.	/	/	/
CCN(CC)CCN	/	/	/	.	/
CCCCNC(=O)C1(C(=O)c2ccc(OC)cc2)CC(c2ccccn2)=NO1 (stereo not given)	/	/	/	.	/
COc1ccc(-c2nn(-c3ccccc3)cc2/C=C2/SC(=S)N(CCC(=O)O)C2=O)c(C)c1	.	/	.	.	.
O=[S+]([O-])(c1ccc2c(c1)OCCO2)N1CCN([S+](=O)([O-])c2ccc(F)cc2Br)CC1	/	.	/	/	/
COc1ccc(NS(=O)(=O)c2ccccc2)cc1NS(=O)(=O)c1ccccc1	/	.	/	/	/
CCN(C(=O)COC(=O)c1cc2c(s1)CCCCC2)C1CCS(=O)(=O)C1 (stereo not given)	.	.	.	.	.
N#Cc1c(-c2ccccc2)[nH]c(=O)[nH]c1=O	-91.8	.	.	.	.
O=C(CCCl)NCCc1ccccc1	/	/	/	.	/
CCOc1ccc(/C=C2\SC(=S)N(C)C2=O)cc1OC	.	?	.	.	.
Cc1nnc(C)n1/N=C/c1cc(Br)ccc1O	.	.	.	.	.
CCOc1ccccc1C=C1SC(=S)NC1=O	-66.2	.	.	.	/
CCOc1ccc(/C=C2\SC(=S)NC2=O)cc1OC	-78.4	.	.	.	.
OCCCc1nc2n(n1)C(c1ccccc1)C=C(c1ccc(F)cc1)N2 (stereo not given)	/	?	.	-66	.
C[C@@H]1C[C@H]2[C@@H](C)C(=O)N3[C@H](c4ccccc4)[C@H](C)C[C@H]3[C@@H](C)C(=O)N2[C@@H]1c1ccccc1	/	/	/	.	/
COc1ccc(/C=N/Nc2nc(C(=O)O)cs2)cc1	-63	.	.	.	.
Cc1[nH]c2ccccc2c1C1=CC(=O)C=CC1=O	-97	.	.	.	/
SMILES	PI5P4K alpha inh	Pin1 inh	PGK inhibitor	PI4K2A inh	Tb PFK inh
O=C(COC(=O)c1ccc(O)cc1O)N=c1sccn1Cc1ccccc1Cl	.	.	.	.	.
COc1cc(C(=O)OC(COCCC(C)C)CN2CCOCC2)cc(OC)c1OC (stereo not given)	/	/	/	.	/
Nc1nc(N)c(N=Nc2ccc(Cl)cc2)c(=O)[nH]1	-76.9	.	.	.	.
O=C(NC(=S)Nn1cnnc1)c1ccc(F)cc1Cl	-54	.	.	.	.
NC(=S)NNC(=S)Nc1ccccc1	-70	.	.	.	.
C=CC[C@@H](CC(=O)N[C@@H](CO)Cc1ccccc1)C(=O)NC[C@H](OC(=O)[C@@H](CC=C)Cc1ccc(F)cc1)c1ccccc1	.	.	.	.	.
N#CCC(=O)Nc1ccc(C(=O)OCC(=O)c2ccc3c(c2)OCCO3)cc1	-74	?	.	.	.
CN1CCN(c2ccc(CNc3nn4c(=O)c5ccccc5nc4s3)cc2)CC1	/	.	/	/	/
CCCCC1=CC2=CC(=O)C(C)(OC(=O)c3cccs3)C(=O)C2=CO1 (stereo not given)	-87	?	.	.	/
CC1=NN(c2ccc(S(=O)(=O)O)cc2Cl)C(=O)C1	.	.	.	-61	?
Cc1cccc(C)c1NC(=O)C(c1ccccc1F)n1c(=O)c(-c2ccco2)nc2ccccc21 (stereo not given)	-67	/	/	.	/
O=C(NCCCCc1ccccc1)C1CC(c2cc(C(F)(F)F)cc(C(F)(F)F)c2)=NO1 (stereo not given)	.	.	.	.	.
O=S(=O)(c1cccc(-c2n[nH]c(=S)o2)c1)N1CCOCC1	-73	?	.	.	.
CCOC(=O)C1(C)CCCCCN1C(=O)c1ccc(OC)c(C(F)(F)F)c1 (stereo not given)	.	/	/	.	/

Screens from PubChem.
